Read-out in test [1]: Transforming growth factor beta 1 (TGFb1), TGFB1 (gene 7040)
The test is described as follows: BSK_KF3CT_TGFb1: BioMAP Diversity Plus: KF3CT Assay for Transforming growth factor beta 1 (TGFb1) Biomarker Activity (AID 2283072). Particulars: primary human keratinocytes with fibroblasts; actives raise or lower the signal. The gist of the method: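 KF3CT co-culture (keratinocytes + fibroblasts), 24 h exposure → TGF-b1 ELISA → bidirectional fit, DMSO = baseline. Parallel SRB total-protein staining (0.1% SRB, 10% TCA fixation, 560 nm) for cytotoxicity.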

Read-out in test [2]: C-C motif chemokine 2 (Homo sapiens) (UniProt P13500)
The test is described as follows: BSK_KF3CT_MCP1: BioMAP Diversity Plus: KF3CT Assay for Monocyte Chemoattractant Protein 1 (MCP1/CCL2) Biomarker Activity (AID 2283073). Particulars: primary human keratinocytes with fibroblasts; actives raise or lower the signal. The method in brief: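 Human keratinocyte–foreskin fibroblast co-culture; MCP-1 measured by ELISA 24 h after dosing. Bidirectional fit vs DMSO; cytotoxicity tracked by SRB total protein in parallel cultures.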

Read-out in test [3]: Matrix Metallopeptidase 9 (MMP9), MMP9 (gene 4318)
The test is described as follows: BSK_KF3CT_MMP9: BioMAP Diversity Plus: KF3CT Assay for Matrix Metallopeptidase 9 (MMP9) Biomarker Activity (AID 2283074).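 On AC50: MMP9 protein level quantified by ELISA in the co-culture.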 The following applies: primary human keratinocytes with fibroblasts; actives raise or lower the signal. The gist of the method:
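ELISA read-out of MMP-9 at 24 h post-dosing in a co-culture of human skin keratinocytes and foreskin fibroblasts. Gain or loss of signal was fitted in both directions against DMSO.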

Read-out in test [4]: urokinase plasminogen activator (uPA), PLAU (gene 5328)
The test is described as follows: BSK_KF3CT_uPA: BioMAP Diversity Plus: KF3CT Assay for urokinase plasminogen activator (uPA) Biomarker Activity (AID 2283075). Particulars: primary human keratinocytes with fibroblasts; actives raise or lower the signal. The method in brief: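 Skin co-culture (keratinocytes + foreskin fibroblasts), human primary; 24 h post-dose; uPA by ELISA; gain/loss fit vs DMSO baseline.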

Read-out in test [5]: CD40, CD40 (gene 958)
The test is described as follows: BSK_LPS_CD40: BioMAP Diversity Plus: LPS Assay for CD40 Biomarker Activity (AID 2283076). Particulars: primary human HUVEC with PBMC; actives raise or lower the signal. The method in brief: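 HUVEC plus PBMC co-culture stimulated with LPS; CD40 quantified by ELISA 24 h after compound dosing. Fitting was bidirectional relative to DMSO. SRB staining of parallel cultures flagged overt cytotoxicity.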

Read-out in test [6]: E-selectin (Homo sapiens) (UniProt P16581)
The test is described as follows: BSK_LPS_Eselectin: BioMAP Diversity Plus: LPS Assay for Eselectin Biomarker Activity (AID 2283077). The following applies: primary human HUVEC with PBMC; actives raise or lower the signal. The gist of the method:
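Human umbilical vein endothelial cells co-cultured with PBMC under LPS stimulation; cell-surface E-selectin measured by ELISA 24 h after dosing. Change in either direction versus DMSO, with SRB total-protein staining in parallel cultures for cytotoxicity.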

Read-out in test [7]: Interleukin-8 (IL8), CXCL8 (gene 3576)
The test is described as follows: BSK_LPS_IL8: BioMAP Diversity Plus: LPS Assay for Interleukin-8 (IL8) Biomarker Activity (AID 2283078). The following applies: primary human HUVEC with PBMC; actives raise or lower the signal. The gist of the method: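 Human umbilical vein endothelial cells co-cultured with PBMC, LPS-stimulated, exposed to compound for 24 h. IL-8 quantified by ELISA; fitted in both directions against DMSO, with SRB total-protein staining of parallel cultures for cytotoxicity.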

The nature of test [8]: BSK_LPS_SRB: Viability Assessment in the BioMAP Diversity Plus: LPS Assay (AID 2283079).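 Further: total protein by sulforhodamine B absorbance as a cytotoxicity measure; measured one day after compound addition.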 Particulars: primary human HUVEC with PBMC. The method in brief:
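Co-culture of human umbilical vein endothelial cells and PBMC, read 24 h after dosing. Total protein by 0.1% SRB staining after 10% TCA fixation, absorbance at 560 nm; bidirectional fit against DMSO.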

Read-out in test [9]: Interleukin-1 alpha (IL1a), IL1A (gene 3552)
The test is described as follows: BSK_LPS_IL1a: BioMAP Diversity Plus: LPS Assay for Interleukin-1 alpha (IL1a) Biomarker Activity (AID 2283080). Particulars: primary human HUVEC with PBMC; actives raise or lower the signal. The gist of the method:
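Human umbilical vein endothelial cells co-cultured with PBMC and stimulated with LPS; IL-1a measured by ELISA 24 h after dosing. Bidirectional fitting against DMSO; cytotoxicity checked by SRB staining in parallel cultures.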

Read-out in test [10]: Monocyte Chemoattractant Protein-1 (MCP1), CCL2 (gene 6347)
The test is described as follows: BSK_LPS_MCP1: BioMAP Diversity Plus: LPS Assay for Monocyte Chemoattractant Protein-1 (MCP1) Biomarker Activity (AID 2283081).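 On AC50: secreted MCP-1 protein quantified by ELISA in culture supernatant.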 Particulars: primary human HUVEC with PBMC; actives raise or lower the signal. The gist of the method:
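Human umbilical vein endothelial cells co-cultured with PBMC, LPS-stimulated; secreted MCP-1 measured by ELISA 24 h after compound addition. Bidirectional curve fitting against DMSO baseline; SRB total-protein staining in parallel cultures for cytotoxicity.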

Test [11] is described as follows: BSK_LPS_PGE2: BioMAP Diversity Plus: LPS Assay for Prostaglandin E2 (PGE2) Biomarker Activity (AID 2283082).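 On AC50: secreted prostaglandin E2 measured by ELISA in LPS-stimulated co-culture.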 The following applies: primary human HUVEC with PBMC; actives raise or lower the signal. The gist of the method:
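Compounds were added to the LPS co-culture of endothelium and PBMC, and PGE2 was measured by ELISA after 24 h. Responses in either direction were fitted with DMSO as baseline.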

Read-out in test [12]: Macrophage colony-stimulating factor (MCSF), CSF1 (gene 1435)
The test is described as follows: BSK_LPS_MCSF: BioMAP Diversity Plus: LPS Assay for Macrophage colony-stimulating factor (MCSF) Biomarker Activity (AID 2283083). The following applies: primary human HUVEC with PBMC; actives raise or lower the signal. The method in brief:
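HUVEC–PBMC co-culture, M-CSF measured by ELISA 24 h after chemical dosing. Fitted in both directions relative to DMSO as negative control; overt cytotoxicity assessed by SRB total-protein staining in parallel cultures.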

Read-out in test [13]: Tissue Factor, F3 (gene 2152)
The test is described as follows: BSK_LPS_TissueFactor: BioMAP Diversity Plus: LPS Assay for Tissue Factor Biomarker Activity (AID 2283084). Particulars: primary human HUVEC with PBMC; actives raise or lower the signal. The gist of the method:
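Human umbilical vein endothelial cells co-cultured with PBMC were dosed with compound. Cell-surface CD142 was measured by ELISA 24 h later. Activity was fitted bidirectionally against DMSO, with SRB total-protein staining in parallel cultures for cytotoxicity.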

Read-out in test [14]: Tumor necrosis factor (Homo sapiens) (UniProt P01375)
The test is described as follows: BSK_LPS_TNFa: BioMAP Diversity Plus: LPS Assay for Tumour Necrosis Factor alpha (TNFa) Biomarker Activity (AID 2283085).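 On AC50: TNFa protein level quantified by ELISA in the co-culture.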 Particulars: primary human HUVEC with PBMC; actives raise or lower the signal. The method in brief: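 Cells (umbilical vein endothelium plus peripheral blood mononuclear cells) were dosed with chemical, incubated 24 h, then TNFa was quantified by ELISA; values derive from bidirectional fitting with DMSO as baseline.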

Read-out in test [15]: Vascular cell adhesion molecule 1 (VCAM1), VCAM1 (gene 7412)
The test is described as follows: BSK_LPS_VCAM1: BioMAP Diversity Plus: LPS Assay for Vascular cell adhesion molecule 1 (VCAM1) Biomarker Activity (AID 2283086). Particulars: primary human HUVEC with PBMC; actives raise or lower the signal. The method in brief:
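Cells are dosed in an LPS-stimulated endothelial/mononuclear co-culture and, after 24 h, VCAM-1 is quantified by ELISA. Activity in either direction is fitted relative to the DMSO negative control.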

Read-out in test [16]: CD40, CD40 (gene 958)
The test is described as follows: BSK_SAg_CD40: BioMAP Diversity Plus: SAg Assay for CD40 Biomarker Activity (AID 2283088). Particulars: primary human HUVEC with PBMC; actives raise or lower the signal. The method in brief:
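HUVEC plus PBMC co-culture, superantigen-activated, with CD40 read by ELISA 24 h after dosing. Curves fitted in both directions against DMSO. Overt cytotoxicity checked by parallel SRB total-protein staining.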

Read-out in a further test: CD69, CD69 (gene 969)
The test is described as follows: BSK_SAg_CD69: BioMAP Diversity Plus: SAg Assay for CD69 Biomarker Activity (AID 2283089).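 On AC50: cell surface CD69 protein quantified by ELISA with fluorescence detection.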 Particulars: primary human HUVEC with PBMC; actives raise or lower the signal. The method in brief: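 Values derive from bidirectional fitting relative to DMSO vehicle. Cells: umbilical vein endothelium plus peripheral blood mononuclear cells, treated 24 h before fluorescent ELISA for CD69.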

Read-out in test [17]: Monocyte Chemoattractant Protein-1 (MCP1), CCL2 (gene 6347)
The test is described as follows: BSK_SAg_MCP1: BioMAP Diversity Plus: SAg Assay for Monocyte Chemoattractant Protein-1 (MCP1) Biomarker Activity (AID 2283090). The following applies: primary human HUVEC with PBMC; actives raise or lower the signal. The gist of the method:
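Values derive from bidirectional fitting of ELISA-measured MCP1 against DMSO controls. Readings were taken 24 h after dosing human vascular endothelial cells co-cultured with peripheral blood mononuclear cells under superantigen stimulation.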

Read-out in test [18]: E-selectin (Homo sapiens) (UniProt P16581)
The test is described as follows: BSK_SAg_Eselectin: BioMAP Diversity Plus: SAg Assay for Eselectin Biomarker Activity (AID 2283091). The following applies: primary human HUVEC with PBMC; actives raise or lower the signal. The gist of the method: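 Human umbilical vein endothelial cells co-cultured with peripheral blood mononuclear cells, SAg system. E-selectin is measured by ELISA 24 h after dosing and fitted bidirectionally against DMSO. Cytotoxicity is checked by SRB staining of parallel cultures.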

Calls of active or inactive are those of the source. How the source made its calls: active means hit-call score of the fitted dose curve at least 0.9, where 1 is the maximum; inactive means score below 0.9.

In general, AC50 refers to the concentration at which the activity in the assay is half-maximal.

Tumor necrosis factor (Homo sapiens), sequence (P01375 whole entry, looked up): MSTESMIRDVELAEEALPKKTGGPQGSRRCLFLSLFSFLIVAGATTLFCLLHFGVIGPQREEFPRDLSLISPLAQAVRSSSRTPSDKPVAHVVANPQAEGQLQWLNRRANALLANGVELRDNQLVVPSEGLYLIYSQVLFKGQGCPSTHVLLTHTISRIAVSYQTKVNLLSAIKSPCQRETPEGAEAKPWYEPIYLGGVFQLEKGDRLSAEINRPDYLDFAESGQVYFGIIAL
E-selectin (Homo sapiens), sequence (P16581 whole entry, looked up): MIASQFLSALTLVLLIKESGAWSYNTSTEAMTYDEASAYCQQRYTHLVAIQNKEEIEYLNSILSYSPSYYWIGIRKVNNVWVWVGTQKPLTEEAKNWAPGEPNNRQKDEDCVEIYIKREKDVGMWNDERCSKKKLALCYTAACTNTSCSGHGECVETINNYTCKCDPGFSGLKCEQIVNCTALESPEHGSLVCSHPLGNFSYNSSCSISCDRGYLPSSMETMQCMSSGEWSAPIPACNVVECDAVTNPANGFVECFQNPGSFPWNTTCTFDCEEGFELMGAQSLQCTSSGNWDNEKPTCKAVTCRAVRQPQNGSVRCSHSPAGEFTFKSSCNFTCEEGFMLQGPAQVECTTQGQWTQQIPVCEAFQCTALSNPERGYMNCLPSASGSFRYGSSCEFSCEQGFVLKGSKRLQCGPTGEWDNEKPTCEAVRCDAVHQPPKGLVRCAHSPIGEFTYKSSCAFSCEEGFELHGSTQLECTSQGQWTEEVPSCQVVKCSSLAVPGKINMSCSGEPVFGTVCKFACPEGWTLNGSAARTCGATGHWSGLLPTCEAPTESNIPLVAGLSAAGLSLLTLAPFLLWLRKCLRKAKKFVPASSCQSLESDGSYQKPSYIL

As for `OCCN1CCOCC1`, the outcome is “inactive” in test [1]; “inactive” in test [2]; “inactive” in test [3]; “inactive” in test [4]; “inactive” with CD40, CD40 (gene 958) [5]; “inactive” in test [6]. The result in [7], in [8], in test [9], in test [10], in [11] and in test [12] was inactive. The outcome in test [13] is “inactive”; in test [14] it was “inactive”; in [15], “inactive”; in the test with CD40, CD40 (gene 958) [16] it was “inactive”; in the test with CD69, CD69 (gene 969), “inactive”; in test [17], “inactive”. Also, the result in test [18] was inactive.
Take `O=C(c1ccc(OCCN2CCCCC2)cc1)c1c(-c2ccc(O)cc2)sc2cc(O)ccc12`: the AC50 in test [1] was 19.8 µM (active); in [2], 29.1 µM (active); in [3], 17.9 µM (active); in [4], 34.9 µM (active); in the test with CD40, CD40 (gene 958) [5] it was 16.6 µM (active); in test [6], 38.3 µM (active). The concentration at half-maximal activity (AC50) in test [7] is 33.8 µM (active); in test [8], 26.7 µM (active); in test [9] it was 21 µM (active); in test [10] it was 30.8 µM (active); in [11] it was 20 µM (active); in test [13], 35.9 µM (active). Moreover, the AC50 in test [14] is 33.8 µM (active); in [15], 28.4 µM (active); with CD40, CD40 (gene 958) [16], 19.4 µM (active); in the test with CD69, CD69 (gene 969) it was 23 µM (active); in test [17], 30.7 µM (active); in test [18] it was 37.4 µM (active).
For the compound `Nc1ccc(N)c([N+](=O)[O-])c1`, the outcome is “inactive” in test [1]; “inactive” in test [2]; “inactive” in test [3]; “inactive” in test [4]; “inactive” in the test with CD40, CD40 (gene 958) [5]; “inactive” in test [6]. The result in test [7], in test [8], in [9], in test [10], in test [11] and in test [12] was inactive. The outcome in test [13] is “inactive”; in test [14] it was “inactive”; with CD40, CD40 (gene 958) [16], “inactive”; in test [17] it was “inactive”; in test [18] it was “inactive”. In addition, the AC50 in test [15] was 5.09 µM (active); with CD69, CD69 (gene 969), 8.69 µM (active).

The values above are taken from PubChem BioAssay (EPA / NIEHS).
